This passage reports z-score and composite z-score results from PubChem BioAssay.

The structures appear in SMILES notation. Active and inactive are the calls of the source.

The nature of experiment [1]: E. coli DRC41 culture turbidity changes, primary screen, E. coli filamentation inducer project, strain DRC41, OD650, 48 h (AID 1152).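 Also: E. coli MC1000 strain DRC41 lacking acrAB efflux pump and sulA.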 Particulars: E. coli DRC41 (acrAB sulA), higher = more signal, called active from +8 up or from −8 down.
The nature of experiment [2]: small-molecule binders of probe aLefty1, primary screen, biochemical, small-molecule microarray, 635/667 nm fluorescence (AID 1153).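 Also: score merges spot fluorescence with signal-to-noise ratio from the scanned slide images.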 Particulars: higher = more signal.
The nature of experiment [3]: PSAC antagonists in infected red cells, primary screen, cell-based, P. falciparum Indochina, OD700, 1 h (AID 1154). Particulars: P. falciparum Indochina infected RBC osmotic lysis, higher = more signal, called active from +8 up or from −8 down.
Experiment [4] can be described thus: PSAC antagonists in infected red cells, primary screen, cell-based, P. falciparum Indochina, OD700, 2 h (AID 1155).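 Also: lysis reports solute entry through the parasite surface anion channel PSAC; channel blockers reduce lysis of infected cells.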 Particulars: P. falciparum Indochina infected erythrocytes, osmotic lysis OD700; higher = more signal, called active from +8 up or from −8 down.
Experiment [5] can be described thus: osmotic lysis modulators in infected erythrocytes, primary screen, PSAC antagonist project, cell-based, P. falciparum Indochina, OD700, 3 h (AID 1156). Particulars: higher = more signal, called active from +8 up or from −8 down.
Experiment [6] can be described thus: PSAC antagonists in infected red cells, primary screen, cell-based, P. falciparum Indochina, OD700, 18 h (AID 1157). The note with it: P. falciparum Indochina infected erythrocytes, osmotic lysis OD700, 18 h; higher = more signal, called active from +8 up or from −8 down.
A short description of experiment [7]: modulators of S6 phosphorylation in cells, primary screen, cell-based, A549, cytoblot, luminescence, serum-stimulated (AID 1158).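 Also: serum-stimulated A549 lung adenocarcinoma cells; signal is phosphorylated S6 detected by cytoblot immunostaining with HRP secondary.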 Particulars: A549 phospho-S6 cytoblot, 5 h, higher = more signal.
Experiment [8] has as its target NADPH oxidase 2 (Homo sapiens) (UniProt P04839). Kind of experiment: NOX2-dependent H2O2 signal modulators, primary screen, NOX inhibitor project, cell-based, HEK293-NOX2, PMA-stimulated, Amplex Red fluorescence (AID 1159). Also: test concentration not given here. The note with it: 45 min, higher = more signal, called active from +8 up or from −8 down.
For experiment [9], the target named is NADPH oxidase 4 (Homo sapiens) (UniProt Q9NPH5). Kind of experiment: NOX4-dependent H2O2 signal modulators, primary screen, NOX inhibitor project, cell-based, HEK293-NOX4, tetracycline-induced, Amplex Red fluorescence (AID 1160). The note with it: 45 min, higher = more signal, called active from +8 up or from −8 down.
Sequence of NADPH oxidase 4 (Homo sapiens) (Q9NPH5 whole entry, looked up): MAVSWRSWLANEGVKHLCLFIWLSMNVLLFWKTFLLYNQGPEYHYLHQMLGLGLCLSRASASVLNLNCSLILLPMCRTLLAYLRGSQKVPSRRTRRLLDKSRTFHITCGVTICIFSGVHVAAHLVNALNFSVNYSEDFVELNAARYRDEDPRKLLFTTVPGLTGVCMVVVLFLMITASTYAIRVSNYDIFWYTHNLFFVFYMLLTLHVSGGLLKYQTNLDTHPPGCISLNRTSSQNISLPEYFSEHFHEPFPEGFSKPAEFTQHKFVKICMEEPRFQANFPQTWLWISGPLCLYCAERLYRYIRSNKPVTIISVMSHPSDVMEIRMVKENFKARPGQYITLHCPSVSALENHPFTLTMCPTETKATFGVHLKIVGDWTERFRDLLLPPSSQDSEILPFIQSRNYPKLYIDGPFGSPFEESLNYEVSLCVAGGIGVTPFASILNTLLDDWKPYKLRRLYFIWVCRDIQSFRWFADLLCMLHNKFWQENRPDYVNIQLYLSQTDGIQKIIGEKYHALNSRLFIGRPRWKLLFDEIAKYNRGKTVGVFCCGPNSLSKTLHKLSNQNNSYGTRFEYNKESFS
Experiment [10] addresses NADPH oxidase 5 (Homo sapiens) (UniProt Q96PH1). Kind of experiment: NOX5-dependent H2O2 signal modulators, primary screen, NOX inhibitor project, cell-based, HEK293-NOX5, Amplex Red fluorescence (AID 1161). Particulars: HEK293-NOX5, ionomycin, 45 min, higher = more signal.

Sequence of NADPH oxidase 5 (Homo sapiens) (Q96PH1 whole entry, looked up): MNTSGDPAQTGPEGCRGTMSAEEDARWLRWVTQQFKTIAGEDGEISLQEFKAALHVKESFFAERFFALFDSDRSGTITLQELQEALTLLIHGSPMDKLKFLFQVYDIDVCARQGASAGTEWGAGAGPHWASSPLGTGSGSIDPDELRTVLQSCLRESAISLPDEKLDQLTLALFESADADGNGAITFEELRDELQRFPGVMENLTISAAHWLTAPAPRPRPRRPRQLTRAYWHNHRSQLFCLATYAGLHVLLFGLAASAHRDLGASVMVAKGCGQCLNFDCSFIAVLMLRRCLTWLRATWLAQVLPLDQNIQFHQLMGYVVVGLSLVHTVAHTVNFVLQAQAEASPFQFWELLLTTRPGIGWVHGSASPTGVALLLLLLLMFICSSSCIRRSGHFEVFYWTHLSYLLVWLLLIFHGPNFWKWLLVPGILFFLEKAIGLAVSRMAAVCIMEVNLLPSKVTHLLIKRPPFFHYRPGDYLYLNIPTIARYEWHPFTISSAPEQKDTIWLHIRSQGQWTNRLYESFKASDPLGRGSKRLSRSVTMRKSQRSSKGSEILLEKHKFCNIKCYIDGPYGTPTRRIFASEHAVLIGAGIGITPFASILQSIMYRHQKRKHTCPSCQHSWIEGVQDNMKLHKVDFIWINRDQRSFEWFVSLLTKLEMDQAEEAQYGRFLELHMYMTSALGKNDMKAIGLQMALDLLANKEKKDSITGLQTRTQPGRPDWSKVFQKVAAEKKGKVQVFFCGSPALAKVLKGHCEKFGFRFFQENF
Sequence of NADPH oxidase 2 (Homo sapiens) (P04839 whole entry, looked up): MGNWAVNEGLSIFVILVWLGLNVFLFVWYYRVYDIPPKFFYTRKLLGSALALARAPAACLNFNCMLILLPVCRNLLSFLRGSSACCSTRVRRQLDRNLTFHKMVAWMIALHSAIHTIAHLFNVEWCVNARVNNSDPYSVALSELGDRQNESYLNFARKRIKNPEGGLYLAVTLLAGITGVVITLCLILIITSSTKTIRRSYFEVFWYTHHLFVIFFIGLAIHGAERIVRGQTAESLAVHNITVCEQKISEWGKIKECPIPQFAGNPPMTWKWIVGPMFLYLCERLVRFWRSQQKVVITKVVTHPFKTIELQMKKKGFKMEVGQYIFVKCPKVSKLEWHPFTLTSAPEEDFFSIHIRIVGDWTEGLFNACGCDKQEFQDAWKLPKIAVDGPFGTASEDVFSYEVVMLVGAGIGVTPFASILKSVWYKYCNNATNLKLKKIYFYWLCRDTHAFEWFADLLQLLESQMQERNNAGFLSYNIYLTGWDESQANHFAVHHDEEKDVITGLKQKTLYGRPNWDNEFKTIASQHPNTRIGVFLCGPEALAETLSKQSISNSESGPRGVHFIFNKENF

Regarding `CCCCC(=C=CC[C@@H](O)c1ccc(OCCO)cc1)C[C@@H](O)COCc1ccccc1`, the z-score in [1] is 1.98 (inactive); in [3], 16.5 (active); in experiment [4] it was 1.73 (inactive); in experiment [5], -0.0577 (inactive); in experiment [6], -0.237 (inactive); in experiment [7], 1.95. Besides, the results for the z-score in experiment [8], in experiment [9] and in experiment [10] were -2.67 (inactive), -0.61 (inactive) and -2.45, respectively. Besides, the composite z-score in [2] worked out at 0.596.
For the molecule `C=CCNC(=O)[C@H]1[C@@H]2C(=O)O[C@@H](c3ccccc3)[C@@H](c3ccccc3)N2[C@@H](c2ccccc2OCCO)[C@]12C(=O)N(C(=O)OCCOC)c1ccc(C#CC3=CCCCC3)cc12`, the z-score in experiment [1] was 0.687 (inactive); in experiment [3], 2.75 (inactive); in [4], 1.32 (inactive); in [5] it was -0.032 (inactive); in experiment [6] it was 0.725 (inactive); in experiment [7], -0.321. In addition, the z-score in [8] is 2.28 (inactive); in experiment [9], -0.678 (inactive); in experiment [10] it was 1.58. This molecule also came in with a composite z-score in [2] of 0.944.
As for `CCOC(=O)C[C@H]1[C@H](OC(=O)c2ccccc2-c2ccccc2)[C@@H](NC(=O)c2ccc3ccccc3n2)c2cc(OCCCO)ccc2N1C(=O)c1ccc2ccccc2n1`, the z-score in experiment [1] is 1.17 (inactive); in [3], 3.67 (inactive); in experiment [4] it was -0.774 (inactive); in experiment [5], -1.88 (inactive); in experiment [6] it was -2.15 (inactive); in experiment [7] it was 0.112. Further, the z-score is 1.18 (inactive) in experiment [8], 1.07 (inactive) in experiment [9] and 2.5 in [10]. The molecule further registered a composite z-score in experiment [2] of -0.0747.
In the case of `CN(C)CCCNC(=O)[C@@]1(C)c2ccccc2C(=O)N(Cc2cc(C(F)(F)F)cc(C(F)(F)F)c2)[C@H]1c1ccc(CO)cc1`, the z-score is -1.2 (inactive) in experiment [1]; 2.37 (inactive) in [3]; -0.0111 (inactive) in experiment [4]; 2.17 (inactive) in experiment [5]; 0.327 (inactive) in [6]; 0.16 in experiment [7]. Also, the z-score in [8] is 0.0342 (inactive); in experiment [9], -1.35 (inactive); in [10], -2.64. The composite z-score in experiment [2] was -0.147.
Regarding `COc1ccc(C(O)C2C=CC3C(=O)N(c4ccccc4)C(=O)C3N2Nc2ccc(C#N)cc2)c2ccccc12` (stereo not given), the z-score in [1] is -1.2 (inactive); in experiment [3], 9.06 (active); in experiment [4], 2.06 (inactive); in experiment [5] it was 0.361 (inactive); in experiment [6] it was 1.44 (inactive); in experiment [7], -1.03. In addition, the z-score in [8] was -1.44 (inactive); in experiment [9], -3.09 (inactive); in experiment [10], -2.29. The composite z-score in [2] was determined as 0.481.
With `O=C1OC[C@@H](c2ccccc2)N2CC(/C=C/c3ccccc3)=CC12` (stereo not given in full), the z-score was -0.107 (inactive) in experiment [1]; 18.1 (active) in experiment [3]; 3.85 (inactive) in [4]; 2.22 (inactive) in experiment [5]; 1.55 (inactive) in [6]; -0.126 in [7]. In addition, the results for the z-score in [8], in [9] and in experiment [10] were 0.724 (inactive), -0.598 (inactive) and 0.967, respectively. The same molecule gave a composite z-score in experiment [2] of -0.469.
On to `COc1ccc([Si](C)(C)[C@H]2[C@H](CCn3cc([C@H](O)c4ccccc4)nn3)O[C@@]3(C(=O)N(Cc4ccc(N5CCC5=O)cc4)c4ccccc43)[C@@H]2C)cc1`, for which the z-score in [1] is 0.503 (inactive); in experiment [3], 30.5 (active); in experiment [4], 27.1 (active); in experiment [5], 1.25 (inactive); in [6] it was 2.07 (inactive); in experiment [7], 0.436. In addition, the z-score was 0.923 (inactive) in experiment [8], 1.6 (inactive) in [9] and 2.22 in experiment [10]. In [2], this molecule had a composite z-score of 0.0341.
`COCCOC(=O)N1C(=O)[C@@]2(c3cc(C#Cc4ccc(OC)cc4)ccc31)[C@H](C(=O)NC[C@H](O)c1ccccc1)[C@H]1C(=O)O[C@H](c3ccccc3)[C@H](c3ccccc3)N1[C@@H]2c1ccc(O)cc1`: the z-score in experiment [1] was -0.16 (inactive); in [3], 1.48 (inactive); in experiment [4], 0.702 (inactive); in experiment [5], -0.784 (inactive); in experiment [6], 0.704 (inactive); in experiment [7] it was 0.236. The z-score is 1.04 (inactive) in experiment [8], 0.0374 (inactive) in experiment [9] and 0.00809 in experiment [10]. Besides, in experiment [2], the composite z-score is 0.289.
`[N-]=[N+]=NCc1ccccc1C[C@]1(C(=O)NCC(O)CO)N=C(c2ccc(OCCCO)cc2)O[C@H]1c1ccccc1CN=[N+]=[N-]` (stereo not given in full): the z-score is -0.0074 (inactive) in experiment [1]; 19.3 (active) in [3]; 2.49 (inactive) in [4]; 1.81 (inactive) in experiment [5]; -0.481 (inactive) in experiment [6]; 1.67 in experiment [7]. Also, the z-score in experiment [8] was -1.97 (inactive); in experiment [9] it was -2.19 (inactive); in experiment [10], -1.41. In experiment [2], this molecule returned a composite z-score of 0.865.
`COc1ccc(C(O)C2C=CC3C(=O)N(Cc4ccccc4)C(=O)C3N2n2cnnc2)c2ccccc12` (stereo not given): the z-score in [1] was -0.855 (inactive); in [3] it was 0.782 (inactive); in experiment [4] it was -0.11 (inactive); in experiment [5], 1.57 (inactive); in experiment [6] it was -1.58 (inactive); in experiment [7] it was 2.01. In addition, the figures for the z-score in [8], in experiment [9] and in [10] were -2.98 (inactive), -0.674 (inactive) and -3.65, respectively. Besides, the composite z-score in [2] was found to be 0.425.
For the molecule `CCCCN1CC=CC23O[C@@H]4/C=C\CCC(C)OC(=O)C4[C@H]2C(=O)N(CCCCCCO)[C@@H]3C1=O` (stereo not given in full), the z-score in experiment [1] is 0.622 (inactive); in experiment [3], 0.548 (inactive); in experiment [4], 0.31 (inactive); in [5] it was 0.573 (inactive); in [6] it was 0.454 (inactive); in experiment [7], 1.81. For the same molecule, the z-score in experiment [8] is 1.2 (inactive); in experiment [9], 0.112 (inactive); in experiment [10] it was 2.3. In experiment [2], the composite z-score is -0.145.
Turning to `COc1ccc(NN2C(C(O)c3ccco3)C=CC3C(=O)N(C4CCCCC4)C(=O)C32)cc1` (stereo not given), the z-score is -0.636 (inactive) in experiment [1]; 2.54 (inactive) in experiment [3]; 0.143 (inactive) in experiment [4]; 0.546 (inactive) in experiment [5]; 0.0933 (inactive) in experiment [6]; -0.686 in experiment [7]. The z-score in [8] is -0.19 (inactive); in experiment [9], -0.842 (inactive); in experiment [10], -1.1. This molecule registered a composite z-score in experiment [2] of 0.364.
For the molecule `CC(C)(C)OC(=O)CC[C@]1(C(=O)N2CCOCC2)N=C(c2ccc(OCCCO)cc2)O[C@H]1c1ccccc1`, the z-score in experiment [1] was 1.12 (inactive); in experiment [3], 22.9 (active); in experiment [4] it was 5.18 (inactive); in experiment [5] it was 1.05 (inactive); in experiment [6], 0.815 (inactive); in experiment [7], -0.208. For the same molecule, the z-score in experiment [8] is -0.291 (inactive); in experiment [9], -0.457 (inactive); in experiment [10], -0.474. This molecule yielded a composite z-score in experiment [2] of 0.0468.
